Source: PubChem BioAssay (NCI)
Compounds without any hit were thinned out: in the full panel of roughly 83,000, 20% have a hit.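 How to read the values: 0–100, growth inhibition (40 = 60% inhibited); 0, no net growth; -100 to 0, cell death (-40 = 40% of starting cells died; -100 = all dead).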 Active and inactive are the calls of the source. Rule for the calls: active = growth percent below 10; inactive = the rest.

The molecules below were run on HL-60(TB) leukemia (assay: NCI-60 one-dose screen, 48 h (100 = growth as untreated, 0 = no growth, -100 = all killed)). Conditions: 10 µM unless noted.
`COc1ccc(-c2ccc(NC(=O)Nc3ccc(Cl)c(C(F)(F)F)c3)c(C)n2)cc1` was tested, and the growth was 32.3% (inactive). `Cc1[nH]cnc1/C=C1\SC(N2CCCCC2)=NC1=O` was tested, and the growth was 96.4% (inactive). For `O=C(c1ccccc1)[C@@H](c1ccccc1)[C@]1(O)C(=O)Nc2ccccc21`, the growth was 107% (inactive). With `O=C(/C=C/c1ccc(Cl)cc1)c1ccc(NC(=O)N2CCN(c3cc4c(cc3F)c(=O)c(C(=O)O)cn4C3CC3)CC2)cc1` the growth was 94.2% (inactive). `C[C@]12CC[C@H](O)CC1=CC[C@@H]1[C@@H]2CC[C@]2(C)C(c3cccnc3)=CC[C@@H]12` was tested, and the growth was -25% (active). With `CCCCCCCCOC(=O)c1ccccn1` the growth was 119% (inactive). `O=C1C=CC(=O)N1C1c2ccccc2-c2ccccc21` was tested, and the growth was 77.7% (inactive). `COC(=O)/C=C1\SC(=Nc2cccc(Cl)c2)N(CCc2c[nH]c3ccccc23)C1=O` was tested, and the growth was -37.1% (active). `Ic1ccc(Nc2nc3nonc3nc2Nc2ccc(I)cc2)cc1` was tested, and the growth was -50.2% (active). With `CCCC(=O)Oc1ccc2ccccc2c1` the growth was 98.5% (inactive). In the case of `O=C(O)c1ccccc1Oc1cc(-c2ccco2)nc(OCCN2CCOCC2)n1`, the growth is reported as 105% (inactive). For `Cc1ccc(Nc2cc(N)nc(N)n2)cc1`, the growth was 99.6% (inactive). `NS(=O)(=O)c1ccc(-n2ncc3c(NC4CCCCC4)ncnc32)cc1` was tested, and the growth was 70.7% (inactive). In the case of `COCc1cnccc1NC1CCCCCC1`, the growth is reported as 86.2% (inactive). With `COc1ccc2nc(C)cc(Sc3nc4ccccc4s3)c2c1` the growth was 6.64% (active). For `CN1C(=O)N(C)C2C1NN=c1s/c(=C\c3ccc([N+](=O)[O-])cc3)c(=O)n12` (stereo unspecified), the growth was 7.14% (active). For `Cc1[nH]c(C(=O)Nc2ccccc2OC2CCN(CCN3CCOCC3)CC2)c(Cl)c1Cl`, the growth was 97.9% (inactive). For `O=C1C2=C(C(=O)c3c(O)ccc(O)c31)N(c1cccnc1)Cc1ccccc1O2`, the growth was -23.5% (active). With `COc1ccc(C2=NC(=O)NC2c2ccc(OC)cc2)cc1` (stereo unspecified) the growth was 61.2% (inactive). For `C=C1C(=O)O[C@H]2[C@H]1CC/C(COC(=O)NCCc1cccc(OC)c1)=C\CC[C@@]1(C)O[C@@H]21`, the growth was 6.53% (active). With `COC(=O)c1c2c(c(C)[n+]([O-])c1C)C(=O)C(NCc1ccc(Br)cc1)=CC2=O` the growth was -19.9% (active). In the case of `COC(=O)[C@]12CC[C@@H](C)[C@H](C)[C@@H]1C1=CC[C@@H]3[C@@]4(C)C(C=O)=C[C@@](C)(CO)[C@@H]4[C@H](O)C[C@@]3(C)[C@]1(C)CC2`, the growth is reported as -14.4% (active). With `CN1C(=O)N(C)C2NC(N/N=C/c3ccccc3)=NC21` (stereo unspecified) the growth was 99.6% (inactive). For `Fc1ccc(-c2nc(-c3ccc(-c4nc5ccc(F)cc5[nH]4)cc3)no2)cc1`, the growth was 96.3% (inactive). For `O=C(/C=C/c1ccccc1)c1ccc(O)c(CN2CCN(c3cc4c(cc3F)c(=O)c(C(=O)O)cn4C3CC3)CC2)c1`, the growth was -6% (active). With `C#CCOc1ccc2ncnc(Nc3cccc(CNC(=O)C=C)c3)c2c1` the growth was 97.4% [8.25 µM] (inactive).
